# Screens: PubChem, several laboratories
# FAS TE block: inhibitors of human fatty acid synthase thioesterase domain; inhibition, % at 15 µM; P49327; recombinant FAS-TE, OMFH fluorogenic substrate, fluorescence endpoint; actives 0.67% (n = 360,000);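 active = compounds whose normalised, plate-corrected inhibition of enzyme fluorescence in the single-dose primary screen is 50% or more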;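 also: 0% = DMSO with enzyme and 100% = substrate without enzyme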
# CR mimetic SO: lowers age-related superoxide in aged yeast cells; S. cerevisiae aged cells, superoxide DHE fluorescence; hits give low values; superoxide response (% of plate mean), % at 10 µM; actives 0.18% (n = 330,000);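 active = superoxide response under a set limit, about three screen SD below normal, cut at about 65% in these data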;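 also: yeast aged for seven days with compound at 30 °C before DHE staining; 100% = average MFI of all compound-treated wells on the plate with controls excluded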
# aDG glyco up: alpha-DG glycosylation activation | activation, % at 10 µM | Pro5-aDG cells, alpha-DG glycosylation AlphaScreen (IIH6); 0% Pro5, 100% B10-LARGE cell signal | actives 0.22% (n = 360,000) | AID 624168;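 active = activation of at least 8% versus controls, or a plate z-score of at least 8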;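 also: Pro5 are CHO cells carrying HIG-tagged alpha-DG that lacks glycosylation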
# MPTP block: inhibitors of mitochondrial permeability transition pore | isolated mouse mitochondria, Ca2+ swelling absorbance, 30 min | inhibition, % at 10 µM | actives 1.4% (n = 360,000) | AID 602449;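 active = inhibition of 50% or more, scaled per plate between neutral and stimulator controls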;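 also: 0% = DMSO wells given calcium and 100% = 1 mM EGTA wells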
# H9c2 protect: myocardial damage modulation in H9c2 cells. H9c2 cardiomyocytes, H2O2 injury protection, ATPLite, 2 h. protection from H2O2 cell death, % at 20 µM. actives 0.63% (n = 360,000). AID 588492;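 active = compounds giving at least 50% protection of heart cells from peroxide-induced death in the single-dose screen, raw or plate-pattern-corrected value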;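 also: 0% = DMSO wells with peroxide and 100% = DMSO wells without peroxide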
# SUMO Mot1 rescue: inhibitors of SUMOylation pathway: yeast Mot1-301 growth rescue; S. cerevisiae Mot1-301 growth rescue, ATP luminescence, 38.5C; percent above DMSO median, 100 means doubled; growth rescue, % at 18.8 µM; actives 1% (n = 320,000);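 active = every valid replicate shows activation above 250% relative to neutral control wells; inactive = the rest, any valid replicate at or below 250%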;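 also: OY570 slx delta 5 strain wells were the positive control but not used for scaling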
# CR mimetic CP: confirmation of caloric restriction mimetics inhibiting yeast age-related superoxide. shares compounds with CR mimetic SO. S. cerevisiae aging, superoxide DHE fluorescence; hits give low values. superoxide response (% of plate), % at 10 µM. actives 1% (n = 850). AID 434994;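 active = superoxide signal below 65% of the plate average of sample wells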;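 also: cells aged with compound for 7 days at 30 degrees C before staining; 100% equals mean DHE fluorescence of all compound wells on the plate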
# DHE counter: counter-screen for compounds affecting DHE oxidation and fluorescence in yeast. shares compounds with CR mimetic SO. S. cerevisiae BY4741, flow cytometry; hits give low values. 850 tested, under 10 active. fluorescence response, % at 10 µM;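 active = fluorescence response below 15%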;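 also: percent of the mean fluorescence averaged over all compound wells on the plate; lower means stronger quenching of DHE signal or ROS scavenging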
# Numbers without * were called inactive; . = not tested or not shown. An excerpt weighted towards active compounds, which were near 3.8% of everything screened.
SMILES,FAS TE block,CR mimetic SO,aDG glyco up,MPTP block,H9c2 protect,SUMO Mot1 rescue,CR mimetic CP,DHE counter
Cc1cc(Oc2ccc(=O)n(C)n2)nc(SCCOc2ccccc2)n1,3,15*,0,2,1,-14,107,93
Cc1ccccc1-c1cnc(C(O)c2cc(Cl)cc(Cl)c2)[nH]1 (configuration not stated),11,.,0,16,-9,.,.,.
O=C(CNc1ccccc1F)Nc1cc(S(=O)(=O)N2CCCCC2)ccc1Cl,20,89,0,2,-13,18,.,.
O=C(N/N=C/c1cccs1)c1cccnc1,-8,112,0,1,0,-1,.,.
Cc1ccc2nc(SCC(=O)Nc3ccc(C)c([N+](=O)[O-])c3)[nH]c2c1,32,105,0,6,-4,20,.,.
CC(C)Cc1nnc(NC(=O)CCC(=O)N2CCN(Cc3ccc(Cl)cc3)CC2)s1,-4,99,0,-1,-9,3,.,.
COc1cccc(CNC(=O)CNC(=O)N2CC(=O)Nc3ccccc32)c1,-4,107,0,1,5,-7,.,.
Cc1nnc(SCc2ccc(Cl)c(Cl)c2)s1,7,60*,0,1,-5,35,108,90
CC(=O)n1c2ccccc2c2ccccc21,8,103,0,-1,1,7,95,92
CC(=O)c1sc(NC(=O)C(C)C)nc1C,-11,98,0,2,11,.,.,.
COc1ccc2c(C)cc(SCC(=O)c3ccc4c(c3)OCO4)nc2c1,18,64*,0,-1,-3,-2,94,95
CC1(C(=O)Nc2ccc3ccccc3c2)CCC(=O)N1CCc1c[nH]c2ccccc12 (configuration not stated),15,.,0,2,3,.,.,.
O=S(=O)(NCc1csc(-c2cccs2)n1)c1cccc(C(F)(F)F)c1,48,111,0,6,-4,0,.,.
CCN(C(=O)COC(=O)/C(=C/c1ccccc1)NC(C)=O)c1c(N)n(Cc2ccccc2)c(=O)[nH]c1=O,-6,.,0,-1,2,.,.,.
O=C(O)C1CCCN1S(=O)(=O)c1ccc(Cl)cc1 (configuration not stated),-3,95,0,-1,4,0,107,98
Cc1cc(-c2n[nH]c(=S)n2Cc2ccco2)nn1C,-8,65*,0,3,6,3,102,98
CCOc1ccc2c(c1)C(C)=CC(C)(C)N2,0,65*,0,1,-2,45,103,90
Cc1ccc(NC2=NCCC2)cc1Cl,-11,65*,1,1,6,-4,91,100
CCS(=O)(=O)c1ccc2oc(Nc3ccc(OC)cc3)nc2c1,2,115,0,2,2,7,.,.
O=C(COC(=O)c1ccccc1)NCC1COc2ccccc2O1 (configuration not stated),-5,.,0,-1,4,.,.,.
O=C1C=C(NC2=CC3OC(c4ccccc4)OCC3OC2=O)CCC1 (configuration not stated),-10,60*,0,4,-4,106,114,103
COc1cc(C(=O)NCCC(=O)NCCCN2CCCCC2C)cc(OC)c1OC (configuration not stated),-3,62*,0,0,7,10,123,112
CCCCn1c(N)c(N(CCC(C)C)C(=O)c2sc3nc4n(c(=O)c3c2C)CCC4)c(=O)[nH]c1=O,-2,96,0,-1,0,-1,.,.
COc1cc(Cl)c(S(=O)(=O)N2CCCC2)cc1Cl,0,87,0,-4,-3,0,92,97
Cc1ccc(-n2c(SCC(=O)O)nc3sc4c(c3c2=O)CCCC4)cc1,0,117,0,0,-2,-10,.,.
SMILES,FAS TE block,CR mimetic SO,aDG glyco up,MPTP block,H9c2 protect,SUMO Mot1 rescue,CR mimetic CP,DHE counter
CC(=O)c1ccccc1OCCOc1ccccc1C(C)=O,-6,98,0,1,6,9,.,.
COc1ccc(NC(=O)c2ccc(S(=O)(=O)N3CCOCC3)o2)cc1,-3,64*,0,1,0,-7,95,91
CN(CC(=O)Nc1ccc(Cl)cc1)C(=O)CCC1CCCC1,-1,99,0,0,-5,-12,.,.
CC1C(=O)N2CCCc3cc(S(=O)(=O)Nc4ccccc4C(N)=O)cc1c32 (configuration not stated),-6,99,0,-2,5,-6,.,.
O=C(O)c1c(N2CCCCC2)ccc([N+](=O)[O-])c1N1CCCCC1,-7,53*,0,1,1,-14,102,109
CN(c1ccccc1)S(=O)(=O)c1ccccc1Br,0,85,0,0,-8,-13,87,89
CC1=NN(c2ccc(C(=O)O)cc2)C(=O)/C1=C/c1ccc(-c2ccccc2F)o1,-2,99,0,4,-14,-8,.,.
COC(=O)[C@H]1[C@H]2C[C@@H]3c4[nH]c5cc(OC)ccc5c4CCN3C[C@H]2C[C@@H](OC(=O)c2ccc(N)cc2)[C@@H]1OC,0,101,0,1,2,0,.,.
COc1cc(C)c(Br)cc1S(=O)(=O)N1CCCC1,1,102,0,0,-8,-9,100,95
COc1cc(C)c(Cl)cc1S(=O)(=O)N1CCCC1,0,100,0,-3,4,-6,103,90
OCCN(CCO)CC(O)Cn1c2ccccc2c2ccccc21 (configuration not stated),-2,124,0,2,0,13,91,99
Cc1cc(C)n2nc(-c3ccc(Br)cc3)cc2n1,10,99,0,0,-6,10,85,88
Cc1cc(C)n2nc(-c3ccccc3)c(-c3ccccc3)c2n1,24,93,0,0,-2,131,95,92
O=C(O)c1ccc(/C=N\Nc2ccc(S(=O)(=O)N3CCOCC3)cc2[N+](=O)[O-])cc1,6,98,0,1,0,-41,.,.
Cc1ccc(-c2csc(NC(=O)c3ccc(F)cc3)c2C(=O)O)cc1,-6,65*,0,0,-4,-32,87,105
Cc1sc2nc(SCC(=O)O)[nH]c(=O)c2c1C,-6,83,0,0,0,-25,.,.
CCOC(=O)[C@]12CCC=C1N(CCC1=CCCCC1)C(=O)[C@H](CC(=O)N1CCCCC1)C2,-5,.,0,1,.,.,.,.
Clc1nssc1=Nc1ccccc1,-5,.,0,-3,-4,.,.,.
COc1ccc(CNC(=O)c2cc3ccccc3oc2=O)cc1,-1,63*,0,-1,0,718,96,93
